These results are taken from PubChem BioAssay (NCATS).

The structures appear in SMILES notation. Where “and” joins values, the source holds several entries; their conditions need not be identical. Equal values may be shown once. A number with no mark means an inactive call. Records with an inconclusive call do not appear. Some structures have more than one record in an assay (separate samples or runs), and their calls can disagree. Calls of active or inactive are those of the source. Unless noted, calls follow the shape of the dose curve; as a rule, active = well fitted curve in the direction sought with a large enough effect; inconclusive = small, poorly fitted or top-dose-only effect, or another doubt; inactive = no such curve, though single readings can be large; an effect the other way counts as inactive or inconclusive.

The nature of test [1]: Drug repurposing screens with cells derived from glioblastoma tumor samples (AID 1345199). Also: nearly all actives have a fitted effect of over 40% in size. Also: potency is read from the fitted curve at half-maximal effect. As to activity, negative = cell killing: % is scaled to controls: 0 for no effect and ±100 for the full control effect. As to conditions: GBM patient neurospheres viability, ATP luminescence, 48 h. An outline of the steps: (§1)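 Primary testing used CD133+ neurospheres from four GBM patients, seven concentrations, 48 h exposure and ATP-based viability; confirmation added three slower-growing patient lines.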

Test [2] has as its system Tov112D. Put plainly: Primary qHTS to identify gynecologic anti-cancer compounds using libraries of approved drugs and bioactive compounds (AID 1345084). Also: % is scaled to controls: 0 for no effect and ±100 for the full control effect; nearly all actives have a fitted effect of over 55% in size. The settings on record: Gynecologic cancer cell panel viability, ATPlite luminescence, 48 h; series mostly up to 57.5 µM. An outline of the steps: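 Luminescence from the ATPlite ATP-monitoring reagent indicates viable cell number; lower signal means cytotoxicity. Cells received compound 16 h after seeding and were exposed for 48 h across five concentrations.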
In general terms: Quantitative high-throughput screening tests each substance at several concentrations.

For test [3], the system named is astro (control astrocytes). The experiment in a line: Drug repurposing screens with cells derived from glioblastoma tumor samples (AID 1345199). Also: nearly all actives have a fitted effect of over 40% in size. Also: potency is read from the fitted curve at half-maximal effect. As to activity, negative = cell killing: % is scaled to controls: 0 for no effect and ±100 for the full control effect. As to conditions: viability, ATP luminescence, 48 h; series mostly up to 45.9 µM. An outline of the steps:
as §1

Test [4] addresses Nuclear receptor subfamily 1 group I member 2 (Rattus norvegicus) (UniProt Q9R1A7). Put plainly: qHTS assay for small molecule activators of the rat pregnane X receptor (rPXR) signaling pathway (AID 651751; call rule not given here; also: 0% is about no effect). As to conditions: rPXR reporter cells, luciferase (One-Glo), 24 h.
A short description of test [5]: qHTS assay for small molecule activators of the human pregnane X receptor (PXR) signaling pathway (AID 720659; call rule not given here; also: 0% is about no effect). As to conditions: DPX-2 HepG2 CYP3A4-luciferase, 24 h; series mostly up to 92.3 µM.
Setting [6] is: at 21.3 µM (top of the series), tumour line A.
[7] abbreviates: at 46 µM (top of the series), tumour line A.
Where [8] appears, read: at 45.9 µM (top of the series), tumour line B.
[9] abbreviates: at 45.9 µM (top of the series), tumour line D.
The mark [10] stands for this setting: at 46.1 µM (top of the series), tumour line C.

Nuclear receptor subfamily 1 group I member 2 (Rattus norvegicus), sequence (Q9R1A7 whole entry, looked up): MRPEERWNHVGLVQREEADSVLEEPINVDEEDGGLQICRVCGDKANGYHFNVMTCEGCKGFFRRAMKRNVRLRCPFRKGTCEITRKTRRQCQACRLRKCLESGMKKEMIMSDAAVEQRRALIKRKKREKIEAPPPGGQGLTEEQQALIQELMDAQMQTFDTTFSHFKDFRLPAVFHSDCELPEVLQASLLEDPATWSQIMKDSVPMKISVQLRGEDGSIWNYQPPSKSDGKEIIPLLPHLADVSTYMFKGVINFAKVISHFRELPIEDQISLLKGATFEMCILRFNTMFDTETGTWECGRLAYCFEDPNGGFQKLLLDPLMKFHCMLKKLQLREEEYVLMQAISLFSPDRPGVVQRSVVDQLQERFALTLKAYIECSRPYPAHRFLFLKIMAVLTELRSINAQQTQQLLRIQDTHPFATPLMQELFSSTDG

As for `COc1nc(C)nc(Cl)c1NC1=NCCN1`, the activity, negative = cell killing in test [1] (setting [6]) was -26.5%.
For `COc1ccc(C2CNC(=O)C2)cc1OC1CCCC1` (centres undefined), the activity, negative = cell killing in test [1] (setting [6]) is -26.3%.
Take `CCc1cccc2c3c([nH]c12)C(CC)(CC(=O)O)OCC3` (centres undefined): the activity, negative = cell killing in test [1] (setting [7]) was -23.8%.
In the case of `CC(C)(C)C(=O)Oc1ccc(S(=O)(=O)Nc2ccccc2C(=O)NCC(=O)O)cc1`, the activity, negative = cell killing in test [1] (setting [7]) was -15.5%.
For the compound `NC(=O)OCC(COC(N)=O)c1ccccc1`, the Potency result in test [2] and in test [3] was “inactive” in each case. Moreover, the activity, negative = cell killing is 2.73% in test [1] (setting [8]), -0.95% in test [1] (setting [9]), -11.1% in test [1] (setting [7]) and 48.2% in test [1] (setting [10]).
As for `Cc1ccc(C(=O)Nc2ccc(S(=O)(=O)O)c3cc(S(=O)(=O)O)cc(S(=O)(=O)O)c23)cc1NC(=O)c1cccc(NC(=O)Nc2cccc(C(=O)Nc3cc(C(=O)Nc4ccc(S(=O)(=O)O)c5cc(S(=O)(=O)O)cc(S(=O)(=O)O)c45)ccc3C)c2)c1`, the Potency entry in test [2] is “inactive”. The activity, negative = cell killing in test [1] (setting [8]) is -18.8%; in test [1] (setting [9]), -0.172%; in test [1] (setting [7]), -24.3%; in test [1] (setting [10]), -24.1%.
For `CC(=O)OCC(CCn1cnc2cnc(N)nc21)COC(C)=O`, the Potency entry in test [2] and in test [3] was “inactive” each time. The activity, negative = cell killing in test [1] (setting [8]) is -16.1%; in test [1] (setting [9]) it was -3.4%; in test [1] (setting [7]), -17.2%; in test [1] (setting [10]), -0.294%.
`NS(=O)(=O)c1cc2c(cc1Cl)NCNS2(=O)=O`: the Potency result in test [2] and in test [3] was “inactive” throughout. In addition, the activity, negative = cell killing was -16.5% in test [1] (setting [8]), -0.301% in test [1] (setting [9]), -4.73% in test [1] (setting [7]) and -21.1% in test [1] (setting [10]). In addition, the max response in test [4] is -0.0581% and 1.2%. Moreover, the call in test [5] was inactive.
In the case of `CCC1(c2ccccc2)C(=O)NCNC1=O`, the Potency result in test [2] and in test [3] was “inactive” each time. Also, the activity, negative = cell killing in test [1] (setting [8]) was -7.45%; in test [1] (setting [9]), 9.05%; in test [1] (setting [7]), -15.2%; in test [1] (setting [10]) it was -6.01%. In test [5], the compound was classed as inactive.
For `CN1CCC(=C2c3ccccc3C=Cc3ccccc32)CC1`, the Potency entry in test [2] is “inactive”. For the same compound, the activity, negative = cell killing in test [1] (setting [10]) is -12.4%. Also, the Potency in test [1] (tumour line A) is 3.55 µM (active); in test [1] (tumour line B), 25.1 µM (active); in test [1] (tumour line D), 20 µM (active); in test [3], 17.8 µM (active).
In the case of `CCC1(C)CC(=O)NC1=O` (centres undefined), the Potency result in test [2] and in test [3] was “inactive” throughout. In addition, the activity, negative = cell killing in test [1] (setting [8]) is -5.39%; in test [1] (setting [9]), -6.6%; in test [1] (setting [7]), -18.2%; in test [1] (setting [10]), -11.1%.
Consider `CC(C)(Oc1ccc(C2CC2(Cl)Cl)cc1)C(=O)O` (centres undefined), for which the Potency result in test [2] and in test [3] was “inactive” each time. For the same compound, the activity, negative = cell killing was -9.51% in test [1] (setting [8]), -16.1% in test [1] (setting [9]), -29.3% in test [1] (setting [7]) and 6.66% in test [1] (setting [10]). The max response in test [4] is 27.5%. The compound was called inactive in test [5].
`Cn1c(=O)c2[nH]cnc2n(C)c1=O`: the Potency result in test [2] and in test [3] was “inactive” in each case. Further, the activity, negative = cell killing in test [1] (setting [8]) was -8.57%; in test [1] (setting [9]), -12.3%; in test [1] (setting [7]) it was -8.84%; in test [1] (setting [10]), -5.36%. Further, the max response in test [4] was 5.46%. In addition, the call in test [5] was inactive.
Consider `N[C@@H](Cc1c[nH]c2ccc(O)cc12)C(=O)O`, for which the Potency entry in test [2] and in test [3] was “inactive” in each case. Also, the activity, negative = cell killing was -15.2% in test [1] (setting [8]), -5.01% in test [1] (setting [9]), -33.5% in test [1] (setting [7]) and -4.77% in test [1] (setting [10]). Besides, in test [4], the max response was 2.83%. For the same compound, in test [5], the result was inactive.
As for `Cc1ccccc1N1C(=O)c2cc(S(N)(=O)=O)c(Cl)cc2NC1C` (centres undefined), in test [2], the Potency result was “inactive”. The activity, negative = cell killing in test [1] (setting [8]) is -0.853% and -2.25%; in test [1] (setting [9]), 16.5% and -1.42%; in test [1] (setting [7]) it was -25.2%; in test [1] (setting [10]), -19% and -29.3%. Further, in test [1] (tumour line A), the Potency was 35.5 µM (active).
For `CC1COc2c(N3CCN(C)CC3)c(F)cc3c(=O)c(C(=O)O)cn1c23` (centres undefined), the Potency entry in test [2] and in test [3] was “inactive” throughout. The activity, negative = cell killing in test [1] (setting [8]) was -12.3%; in test [1] (setting [9]), -0.592%; in test [1] (setting [7]), -24.5%; in test [1] (setting [10]), -10.7%.
As for `CC12CC3CC(C)(C1)CC(N)(C3)C2`, in test [2], the Potency entry was “inactive”. The activity, negative = cell killing in test [1] (setting [8]) was 2.01%; in test [1] (setting [9]), -1.27%; in test [1] (setting [7]), 0.163%; in test [1] (setting [10]) it was 0.449%.
As to `CCCCc1oc2ccccc2c1C(=O)c1cc(I)c(OCCN(CC)CC)c(I)c1`, in test [2], the Potency result is “inactive”. Besides, the activity, negative = cell killing in test [1] (setting [10]) was 2%. Further, the Potency was 7.08 µM (active) in test [1] (tumour line A), 25.1 µM (active) in test [1] (tumour line B) and 11.2 µM (active) in test [1] (tumour line D).
For `NC(=O)NO`, in test [2], the Potency entry is “inactive”. Also, the activity, negative = cell killing in test [1] (setting [8]) is -13.8%; in test [1] (setting [9]) it was -5.79%; in test [1] (setting [7]) it was -19.1%; in test [1] (setting [10]) it was -11.2%.
On to `O=C1Cc2cc(CCN3CCN(c4nsc5ccccc45)CC3)c(Cl)cc2N1`, for which the Potency entry in test [2] was “inactive”. Further, the activity, negative = cell killing in test [1] (setting [8]) is -28.8%; in test [1] (setting [9]), -18.4%; in test [1] (setting [10]), -28.3% and -12.6%. The values for the Potency in test [1] (tumour line B) and in test [1] (tumour line D) were 17.8 µM (active) and 12.6 µM (active), respectively.
Take `COc1ccc2[nH]cc(CCNC(C)=O)c2c1`: the Potency entry in test [2] and in test [3] was “inactive” throughout. Also, the activity, negative = cell killing in test [1] (setting [8]) was -3.86%; in test [1] (setting [9]), 3.96%; in test [1] (setting [7]) it was -18.9%; in test [1] (setting [10]) it was -11.3%. Besides, the max response in test [4] is 3.19% and 0.0273% and 3.25%. Also, in test [5], the outcome was inactive.
For the compound `CC(C(=O)O)c1cccc(C(=O)c2ccccc2)c1` (centres undefined), the Potency entry in test [2] and in test [3] was “inactive” throughout. In addition, the activity, negative = cell killing in test [1] (setting [8]) was -12.8%; in test [1] (setting [9]), -8.28%; in test [1] (setting [7]), -32%; in test [1] (setting [10]), 2.51%.
